Rows were chosen to be rich in hits. Some 10% of all compounds tested hit in one or more screens of this group.
JMJD2A Tudor: JMJD2A Tudor domain (human) inhibition; O75164; AlphaScreen JMJD2A-Tudor / H3K4me3 peptide binding; Potency, µM (series often up to 114 µM), for the others: top-dose activity change, negative = inhibition, usual class: inhibitors; AID 504339; 390,000 compounds, 4.4% hits; further: on the % scale 0 is the no-effect control and ±100 the full control effect; nearly all actives have a fitted effect of over 50% in size
GLS inhibitor: blocks human kidney-isoform glutaminase activity | Potency, µM (top dose mostly 45.5 µM), inactives show at the top dose activity change, negative = inhibition, usual class: inhibitors | GLS enzymatic activity, qHTS titration | O94925 | 410,000 compounds, 0.21% hits; further: on the % scale 0 is the no-effect control and ±100 the full control effect
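Coupled fluorescence readout: glutamate oxidase/HRP/Amplex Red detect glutamate formed by hKGA from L-glutamine (1 mM solution added). Buffer 45 mM KH2PO4 pH 8.2, 0.02% Tween-20; reads at t0 and 30 min RT.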
BAZ2B block: BAZ2B (human) inhibition | AlphaScreen BAZ2B-H3K14Ac peptide displacement | Potency, µM (series often up to 114 µM), without a hit: at the top dose activity change, negative = inhibition, most hits filed as inhibitors | 360,000 compounds, 4.4% hits; further: on the % scale 0 is the no-effect control and ±100 the full control effect; nearly all actives have a fitted effect of over 60% in size
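BAZ2B (50 nM) with biotin-H3(5-23)K14Ac peptide (50 nM) in PBS pH 7.4, 0.01% Tween-20, preformed 30 min, then compound 30 min at room temperature; top concentration 110uM. AlphaScreen streptavidin donor/nickel chelate acceptor beads (10 ug/mL final), 20 min dark, signal read.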
G9a inh: blocks human histone lysine methyltransferase G9a; G9a H3K9 monomethylation, AlphaScreen, 2 h; Potency, µM (doses to about 102 µM), without a hit: at the highest dose activity, negative = inhibition, usual class: inhibitors; 350,000 compounds, 8.8% hits; further: on the % scale 0 is the no-effect control and ±100 the full control effect; nearly all actives have a fitted effect of over 75% in size
Target sequence (Q96KQ7 913-1193 limits assumed): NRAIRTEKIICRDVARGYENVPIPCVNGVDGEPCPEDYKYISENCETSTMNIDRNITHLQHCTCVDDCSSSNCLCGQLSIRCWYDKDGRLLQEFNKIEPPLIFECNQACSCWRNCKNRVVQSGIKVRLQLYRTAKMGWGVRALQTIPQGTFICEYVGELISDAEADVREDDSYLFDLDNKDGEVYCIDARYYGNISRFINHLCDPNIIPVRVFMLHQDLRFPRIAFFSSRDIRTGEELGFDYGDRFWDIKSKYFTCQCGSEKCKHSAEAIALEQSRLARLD
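Methyltransferase reactions run at room temperature for 2 h (20 nM enzyme, 500 nM biotin-H3K9 peptide, 20 uM SAM) after a 15 min compound preincubation; product detected by AlphaScreen beads and anti-H3K9me1 antibody.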
HP1b binding inh: blocks HP1-beta chromodomain binding to methylated histone tails; Potency, µM (highest dose often 114 µM), for the others: at the top dose activity change, negative = inhibition, most hits filed as inhibitors; AID 540317; AlphaScreen HP1-beta / biotin-H3K9me3 peptide binding; 390,000 compounds, 0.56% hits; further: nearly all actives have a fitted effect of over 70% in size
Target sequence (P83916 whole entry, looked up): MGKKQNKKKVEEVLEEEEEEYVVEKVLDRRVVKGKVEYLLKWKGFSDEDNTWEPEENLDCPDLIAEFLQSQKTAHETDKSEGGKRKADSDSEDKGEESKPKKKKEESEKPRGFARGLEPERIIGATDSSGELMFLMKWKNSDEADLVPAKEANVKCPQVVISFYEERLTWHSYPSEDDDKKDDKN
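Compound inhibition of the preformed complex between 50 nM HP1-beta and 50 nM biotinylated H3K9me3 peptide was read by AlphaScreen. Buffer was PBS pH 7.4 with 0.01% Tween-20. Incubations ran 30 min at room temperature, with 10 ug/mL donor/acceptor beads.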
Numbers without * were called inactive; ? = inconclusive; / = no result given; ! = not confirmed by another sample; [ ] = remark or other dose. The call rests on the fitted dose curve; in most records, active means well fitted curve in the direction sought with a large enough effect; inconclusive means small, poorly fitted or top-dose-only effect, or another doubt; inactive means no such curve, though single readings can be large; an effect the other way counts as inactive or inconclusive. Potency means the concentration at half of the fitted maximal effect.

SMILES	JMJD2A Tudor	GLS inhibitor	BAZ2B block	G9a inh	HP1b binding inh
CCOC(=O)/C(C#N)=C1/C(=O)N(Cc2ccccc2)c2ccccc21	25.1µM*	?	25.1µM*	25.1µM*	14.1µM*
CCn1c(=O)c([N+](=O)[O-])c(N2CCSCC2)c2ccccc21	-34.5%	-0.7%	?	/	-14.6%
C(=N\N1CCN(C2c3ccccc3-c3ccccc32)CC1)/c1cccs1	?	-7.4%	?	41.4%[0.501 µM]	-25.9%
Cc1ncc(CO)c(/C=N/NC(=S)Nc2cccc(Cl)c2)c1O	56.2µM*	-1.3%	12.6µM*	?	?
S=c1[nH]nc(-c2ccc(Br)cc2)n1Cc1ccccc1	?	?	?	10µM*	-20.5%[57 µM]
CCCOc1ccccc1OCC(=O)Nc1cc(Cl)ccc1-n1cncn1	-0.7%	1.4%	4.9%	44.7µM*	18.3%
CCN1CCN(c2ccc(S(=O)(=O)N3CCCCC3)cc2NC(=O)/C=C/c2ccc(F)cc2)CC1	-20.7%	-11.4%	-29.2%	1.26µM*	-2.1%
c1ccc(OCCCCN2CCCCC2)cc1	-10.9%	2.9%	3.1%	7.5%[59 µM]	14.8%
CC(=O)Nc1cccc(C)c1	-11.0%	-1.8%	-4.5%	-3.6%[0.501 µM]	38.9%
COc1cccc(-c2nc(CS(=O)(=O)CC(=O)Nc3cccc(C(C)=O)c3)c(C)o2)c1	?	-6.9%	?	14.1%	-0.3%
Cc1cccc(NS(=O)(=O)c2nnc(NC(=O)C3CCCCC3)s2)c1	-14.8%	0.0%	6.31µM*!	8.91µM*!	34.1%
COc1cc(/C=C(/C#N)c2nc(-c3cc4ccccc4oc3=O)cs2)cc([N+](=O)[O-])c1O	/	/	?	3.16µM*	/
CCCCCc1ccc(C(=O)CCC(=O)OCC(=O)N(CC)c2c(N)n(Cc3ccccc3)c(=O)[nH]c2=O)cc1	-6.9%	-2.5%	3.0%	23.7%	24.7%
CCOC(=O)c1cnc2nc(C)nn2c1N	-7.7%	-15.1%	-34.1%	28.2µM*	29.4%
COC(=O)c1c(NC(=O)CN2C(=O)c3ccccc3C2=O)sc(Cc2ccc3c(c2)OCO3)c1C	-2.1%	-10.3%	-6.3%	50.1µM*	-8.3%
Cc1ccc(C)c(NC(=S)N/N=C2/CCCCc3ccccc32)c1	-35.6%	16.6%	?	-33.8%[59 µM]	?
CC(C)c1nc(Nc2nc3ccccc3o2)nc2c1CCCC2	-19.1%	/	/	/	/
Cc1cccc(CNC(=O)c2ccc(C)c(-n3c(C)nc4cccnc43)c2)c1	-10.0%	1.0%	-5.3%	-28.0%[59 µM]	46.3%
Cc1ccccc1Nc1nc(NCc2ccco2)c2ccccc2n1	56.2µM*	5.5%	?	?	?
Cc1ccc(S(=O)(=O)N2CCCC2C(=O)OCc2ccccc2)cc1 (configuration not stated)	25.7%	-3.0%	24.6%	14.3%[59 µM]	79.5%
CC(NC(=O)c1cccs1)c1ccccc1 (configuration not stated)	-4.8%	3.6%	/	/	35.6%
CN1CCC(N(C)S(=O)(=O)c2ccc(NC(=O)COc3ccc(Cl)cc3)cc2)CC1	-18.9%	2.5%	0.1%	15.5%[12.7 µM]	19.7%
CC(C)CNc1cc(NC2CCCCC2)c2c3c(onc13)-c1ccccc1C2=O	28.2µM*	8.0%	25.1µM*	10µM*	?
Cc1sc2ccccc2[n+]1CC(=O)c1ccccc1	?	34.3%	?	10µM*	-7.0%
O=C(NCC(c1ccco1)N1CCN(c2ccc(F)cc2)CC1)C(=O)NC1CC1 (configuration not stated)	-6.8%	16.4%	4.7%	-27.3%	15.2%
SMILES	JMJD2A Tudor	GLS inhibitor	BAZ2B block	G9a inh	HP1b binding inh
Cc1ccn2c(c1)nc(=S)n2C(=O)c1ccccc1	-13.8%	-9.2%	8.7%	44.7µM*	-23.8%
COc1ccccc1C1=NNC(=Nc2cccc(S(=O)(=O)N(C)C)c2)SC1	-21.1%	4.3%	?	15.8µM*	?
CC1(C)CC(=O)C2=C(C1)NC(=S)C(C#N)C21CCCCC1 (configuration not stated)	7.94µM*	-19.1%	?	0.501µM*	?
COC(C(=O)C(O)C(C)O)C1Cc2cc3cc(OC4CC(OC5CC(O)C(O)C(C)O5)C(O)C(C)O4)c(C)c(O)c3c(O)c2C(=O)C1OC1CC(OC2CC(OC3CC(C)(O)C(O)C(C)O3)C(O)C(C)O2)C(O)C(C)O1 (configuration not stated)	/	/	/	-29.0%[12.7 µM]	/
CCCSc1nc2cc(C)c(C)cc2n1CC(O)CO (configuration not stated)	-11.7%	7.4%	-3.0%	4.2%	20.9%
Cc1cccc(-c2cc(C(=O)NCCCn3ccnc3)c3ccccc3n2)c1	/	/	?	-1.9%[59 µM]	/
COc1ccc(NC(=O)c2ccco2)cc1NC(=O)COc1ccccc1Cl	-3.8%	-12.0%	1.3%	26.0%[59 µM]	30.2%
COc1ccc(C2NC(=O)c3ccccc3N2)c(OC)c1OC (configuration not stated)	/	4.7%	/	/	/
COC(=O)[C@]12CCCCC=C1N(CCC1=CCCCC1)C(=O)[C@H](CC(=O)N1CCCCC1)C2	/	-11.7%	/	/	/
CC(C)c1ccc(NC(=S)NNC(=O)c2cccnc2)cc1	-24.2%	11.3%	2.0%	31.6µM*	13.6%
Cc1nc(-n2nc(C)c(CCC(C)C)c2C)sc1C(=O)Nc1ccc(Br)cc1	0.3%	0.4%	9.2%	7.0%[59 µM]	48.0%
CCc1ccc(OCC(=O)NNCC(=O)Nc2ccc(OC)cc2)cc1	-10.3%	-7.2%	8.5%	-45.0%	25.0%
C/C(=N\NC(N)=S)c1ccccc1	-15.7%	3.3%	-19.4%	?	-4.3%
CCOc1cc(/C=C2\C(=N)N3N=C(S(=O)(=O)CC)SC3=NC2=O)ccc1OC(=O)c1ccco1	-4.7%	1.9%	?	44.7µM*	28.4%
Cc1sc2nc(-c3ccccn3)[nH]c(=O)c2c1-c1ccccc1	-14.5%	-15.4%	-3.4%	10µM*	17.6%
CC(=O)c1cccc(NCC(=O)c2ccc(C)c([N+](=O)[O-])c2)c1	-28.2%	1.4%	-20.6%	35.5µM*	74.2%
CC(C)[C@H](NC(=O)c1ccccc1Cl)C(=O)OCC(=O)N1CCCCC1	-16.0%	5.8%	/	/	17.6%
COc1cccc(OC)c1C(=O)Nc1ccccc1NC(=O)c1c(OC)cccc1OC	-8.0%	1.7%	-0.7%	79.4µM*	-2.6%
O=C1C(=Cc2ccco2)CCCC1=Cc1ccco1	56.2µM*	?	/	/	?
O=C(CN1C(=O)c2ccccc2C1=O)C(O)CN1C(=O)c2ccccc2C1=O (configuration not stated)	/	-3.9%	/	/	/
CCCCN(CCCC)S(=O)(=O)c1ccc(SCC(=O)OCC)c([N+](=O)[O-])c1	?	6.9%	-31.2%	-7.7%	79.4µM*
Cc1ccc(C)c(-n2nnnc2SCC(=O)c2ccc3c(c2)NC(=O)CO3)c1	-14.5%[57.1 µM]	-9.7%	?	50.1µM*	38.8%
CC1(C)NC(=O)N(CCC(=O)Nc2cc(C(F)(F)F)ccc2Cl)C1=O	-3.9%	6.1%	/	/	20.1%
Cn1c(=O)c2c(-c3ccccc3Cl)n(-c3cc(Cl)ccc3O)cc2n(C)c1=O	-29.5%	-2.6%	?	-45.0%[59 µM]	3.2%

Screening results from PubChem.
